An excerpt weighted towards active compounds, which were near 4.8% of everything screened.
IL1B secr inh – inflammasome signaling inhibition, IL-1 beta readout; THP-1 LPS/ATP IL-1B secretion, AlphaLISA, 16 h; stronger effect = lower value; activity change, % at 57.5 µM; actives 4.7% (n = 360,000); AID 743279; in the data active = activity change below about -50%; inconclusive = mostly about -30% to -49%; note: % is set by controls: 0 for no effect and ±100 for the full control effect
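THP-1 cells pretreated 1 hr with compounds (up to 57.5 uM final), then stimulated with LPS (250 ng/mL final) plus ATP (1.25 mM final); secreted IL-1B measured by AlphaLISA after 16 hr, decreased signal indicating inhibition.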
USP1 inh – USP1/UAF1 (human) deubiquitinase inhibition; O94782; recombinant USP1/UAF1, Ub-Rhodamine cleavage fluorescence; Potency, µM (titrated, usually from 57.1 µM), for inactives: at the highest dose activity change, negative = inhibition, usual class: inhibitors; actives 0.23% (n = 390,000); AID 743255; note: potency is the fitted concentration of half-maximal effect; % is set by controls: 0 for no effect and ±100 for the full control effect; nearly all actives have a fitted effect of over 60% in size
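In this screen, compounds sit with the deubiquitinase complex (1nM) for 15 min at room temperature before Ub-Rho is added at 150nM final. Fluorescence rise is then followed for 6 reads every 60 seconds.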
USP2a block – USP2a (human) protease inhibition. O75604. USP2 core, Ub-CHOP2 coupled fluorogenic reporter, 485/531. Potency, µM (highest dose often 38.3 µM), for inactives: at the highest dose activity change, negative = inhibition, most hits filed as inhibitors. actives 0.01% (n = 330,000);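 note: potency is the fitted concentration of half-maximal effect; plate controls were DMSO wells for no effect and full inhibition by NEM control for full effect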
Target sequence (O75604 whole entry, looked up): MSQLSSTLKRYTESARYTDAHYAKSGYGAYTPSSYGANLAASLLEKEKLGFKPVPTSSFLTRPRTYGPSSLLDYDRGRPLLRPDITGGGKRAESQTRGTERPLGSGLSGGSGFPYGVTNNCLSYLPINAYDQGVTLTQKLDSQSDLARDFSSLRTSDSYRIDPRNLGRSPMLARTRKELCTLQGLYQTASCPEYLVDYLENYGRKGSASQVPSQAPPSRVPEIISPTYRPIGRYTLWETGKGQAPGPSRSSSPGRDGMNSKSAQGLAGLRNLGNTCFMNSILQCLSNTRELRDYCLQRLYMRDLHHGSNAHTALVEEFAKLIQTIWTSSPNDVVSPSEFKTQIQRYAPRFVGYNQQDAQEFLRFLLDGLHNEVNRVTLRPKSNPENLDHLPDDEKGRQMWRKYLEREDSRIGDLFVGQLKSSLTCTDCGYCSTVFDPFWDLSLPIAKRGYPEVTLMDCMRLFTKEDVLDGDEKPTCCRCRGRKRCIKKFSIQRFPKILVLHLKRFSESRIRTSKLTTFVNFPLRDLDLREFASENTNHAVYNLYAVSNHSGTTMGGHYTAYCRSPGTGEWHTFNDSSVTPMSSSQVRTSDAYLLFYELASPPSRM
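Cell-free coupled assay: 10nM USP2 core preincubated 30min RT with compound in Tris-HCl pH 8.0/CaCl2/CHAPS buffer, then 25nM Ub-CHOP2 and 25nM reporter substrate; fluorescence (Ex 485/Em 531) read after 60min RT, normalized to NEM inhibition, concentration-response curves fitted.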
ATXN2 expr inh – inhibitors of ATXN2 expression; HEK-293 ATXN2-luciferase reporter, luminescence, 24 h; Potency, µM (doses to about 57 µM), for the others: top-dose activity change, negative = inhibition, usual class: inhibitors; actives 0.72% (n = 360,000); note: potency is the fitted concentration of half-maximal effect; % is set by controls: 0 for no effect and ±100 for the full control effect; nearly all actives have a fitted effect of over 55% in size
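ATXN2-luciferase reporter cells (luciferase flanked by upstream and downstream ATXN2 gene portions) were treated 24 h at 37 °C with compounds at up to 57 uM. SteadyGlo luminescence gave expression; GF-AFC fluorescence gave viability.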
S2 tox – cell viability loss in ATXN counter-screen; S2 cells (HEK-293 line with an ATXN2-luciferase reporter) viability, CellTiter-Fluor protease fluorescence, 24 h; Potency, µM (series often up to 56.7 µM), hits mostly cytotoxic; actives 0.49% (n = 400,000); AID 651635; note: potency is the fitted concentration of half-maximal effect; nearly all actives have a fitted effect of over 40% in size
Numbers without * were called inactive; i = inactive; ? = inconclusive; · = not tested or not shown; ! = a repeat was not active. Unless noted, calls come from the whole dose curve; as a rule, active = well fitted curve in the direction sought with a large enough effect; inconclusive = small, poorly fitted or top-dose-only effect, or another doubt; inactive = no such curve, though single readings can be large; an effect the other way counts as inactive or inconclusive.

SMILES | IL1B secr inh | USP1 inh | USP2a block | ATXN2 expr inh | S2 tox
CCCCCCCCN1C(=O)[C@H](CC(=O)N2CCSCC2)C[C@@]2(C(=O)OC)CCCCC=C12 | -68* | · | · | ? | ?
O=[N+]([O-])c1ccc(NCc2ccc3c(c2)OCO3)cc1 | -14 | -25% | 1% | 0% | i
CC(C)CCNC(=S)Nc1ccc([N+](=O)[O-])cc1 | -71* | -10% | 4% | ? | ?
COc1ccc(CNC(=O)c2ccc(NC(=O)N3CCSc4ncccc43)cc2)c(OC)c1 | · | -21% | · | · | ·
CCOc1ccccc1CNC(=O)CCn1cccn1 | · | 5% | · | 5% | i
Cc1ccc(CC(=O)Nc2ccc(F)c([N+](=O)[O-])c2)cc1 | 0 | -17% | 0% | 5% | i
COc1ccc(Br)cc1CN1CCCC(C(=O)N2CCCCCC2)C1 (centres undefined) | -57* | 0% | 2% | -20% | i
C[C@]12CCC(=O)C=C1CC[C@@H]1[C@@H]2[C@@H](O)C[C@@]2(C)[C@H]1CC[C@]2(O)C(=O)CO | -58*! | 8% | 6% | 1% | i
COC(=O)C1=C(C)NC2=C(C(=O)CCC2)C1c1cn(Cc2ccc(Br)cc2)nc1-c1ccccc1 (centres undefined) | -62* | -9% | 1% | -7% | i
Fc1ccc2nc(Nc3nc4c(F)cc(F)cc4s3)sc2c1 | -61* | -22% | 3% | -2% | ?
N/C(CCS(=O)(=O)c1ccc(Cl)cc1)=N\OC(=O)c1ccccc1Cl | -51* | -15% | 0% | -12% | ?
CC(=O)C1=C(c2ccc(Cl)c(Cl)c2)N(C(C)=O)n2c(C)nnc2S1 | · | -23% | · | 28µM* | ?
OCCCNc1nc(-c2ccccc2)c2cc(Br)ccc2n1 | -76* | -5% | -25% | -6% | i
Cc1cc(C(=O)N(Cc2cc3cc4c(cc3nc2N2CCOCC2)CCC4)CC2CCCO2)c(=O)[nH]c1C (centres undefined) | · | · | · | · | i
CC(C)CC(C(=O)NC1CCCCC1)N(Cc1ccccc1)C(=O)c1snc(C(N)=O)c1N (centres undefined) | -12 | -19% | 4% | -8% | i
CCS(=O)(=O)c1nc(S(=O)(=O)c2ccc(Cl)cc2)c(N2CCN(CCO)CC2)s1 | -17 | -5% | 6% | · | ·
COc1cc2c(oc(=O)c3cc(C)cc(OC)c32)c2c(C3OC(C)C(O)C(C)(O)C3O)ccc(O)c12 (centres undefined) | -101* | -14% | · | 0% | ?
Clc1cccc(-c2nc3c4ccccc4ccn3c2Cc2ccsc2)c1 | 4 | · | · | 34% | ?
COc1ccc(NC(=O)CSc2c3c(nc4ccccc24)CCCC3)c(OC)c1 | -105* | -8% | 0% | ? | ·
Cc1cccc(C(=O)NCC2Cc3cc(F)cc(-c4cnccn4)c3O2)n1 (centres undefined) | · | · | · | · | i
N#Cc1c(-c2ccccc2)nc(SCc2ccc(Cl)cc2)[nH]c1=O | -54* | ? | -2% | 25% | i
Cc1ccc(S(=O)(=O)N(C)CCCC(=O)N2CCN(C=O)CC2)cc1 | 23 | -13% | 3% | -1% | i
Cc1ccc(S(=O)(=O)N2CCC(=O)N([C@H](COC(=O)Nc3ccccc3)Cc3ccccc3)CC2)cc1 | -10 | · | · | 7% | i
CN(C)c1nc(NCc2ccccc2)nc(SCC(=O)Nc2ccccc2)n1 | -77* | -9% | -1% | -6% | i
CCOC(=O)c1ccc2c(c1)n(CC)c(/C=C/N(C)c1ccccc1)[n+]2CC | -89* | -12% | 0% | -33% | i
SMILES | IL1B secr inh | USP1 inh | USP2a block | ATXN2 expr inh | S2 tox
C=CCNC(=O)C1CC1(c1ccc(C)cc1)c1ccc(C)cc1 (centres undefined) | -11 | -19% | -9% | -9% | ?
CC1(C)Cc2c(sc(NC(=O)COc3ccc(Cl)cc3)c2C#N)C(C)(C)N1 | -70* | -12% | 3% | -15% | i
O=C(Nc1cccc(Br)c1)c1cccc(OC(=S)N2CCOCC2)c1 | -67* | -12% | -3% | ? | ?
COc1ccc(C2(C(=O)NCC3Cc4cccc(-c5cccnc5)c4O3)CCCC2)cc1 (centres undefined) | · | · | · | · | i
CCc1ccc(NC(=S)NC2CCN(Cc3ccccc3)CC2)cc1 | 0 | -15% | -1% | -25% | ?
Cc1cc(C)n(-c2nc(SCCN(C)C)c3c4c(sc3n2)CCCC4)n1 | -78* | -17% | 3% | ? | ?
O=C(NCc1cccnc1)c1cc(C2CCCCN2C(=O)OCc2ccccc2)on1 (centres undefined) | 0 | · | · | -19% | i
COc1cc(C2CC(=O)Nc3c2c(=O)n(C)c(=O)n3C)cc(OC)c1OC (centres undefined) | · | -8% | · | 4% | i
Cc1ccccc1C(=O)NC(C)c1nnc2n1CCN(Cc1ccnc3ccccc13)CC2 (centres undefined) | · | · | · | · | i
O=C(N/N=C/c1ccc(O)cc1)Nc1cccc2nsnc12 | -98* | -10% | -2% | 4% | ·
O=C(Nc1cccc(S(=O)(=O)N2CCCC2)c1)c1ccc2c(=O)n3c(nc2c1)CCCCC3 | -62* | -5% | -5% | ? | i
O=C(CSc1nc2c([nH]c3ccccc32)c(=O)n1-c1ccc(F)cc1)N1CCc2ccccc21 | · | -33% | · | 1% | i
C[C@H](CO)N1C[C@H](C)[C@@H](CN(C)Cc2ccc(Cl)c(Cl)c2)Oc2c(NC(=O)CCC(F)(F)F)cccc2C1=O | -70* | -21% | -6% | ? | ?
CCOc1ccccc1CNS(=O)(=O)c1ccc(-c2cnc(C3CC3)o2)cc1 | 32 | -21% | 3% | -9% | 1.3µM*!
COc1ccc2c(c1)CC=C1C2CCC2(C)C(=O)C(=NO)CC12 (centres undefined) | -88* | -12% | · | -5% | i
CSc1nc(NCCOC(C)=O)c(C#N)c(-c2ccc(C(C)(C)C)cc2)n1 | · | -13% | · | 10% | i
C=CCC[C@@H](Cc1ccc(F)cc1)C(=O)OC[C@@H](Cc1c[nH]c2ccccc12)NC(=O)[C@H](CC=C)CC(=O)NCCO | -21 | -18% | -1% | ? | 28µM*
CC1CN(c2sc(S(C)(=O)=O)nc2S(=O)(=O)c2ccc(Cl)cc2)CC(C)O1 (centres undefined) | -64* | -14% | 2% | -8% | i
CCOP(=O)(OCC)c1nc(-c2cccc3ccccc23)oc1NCCc1ccc(OC)cc1 | -55* | -15% | 1% | -19% | i
CC(C)(C)c1ccccc1OCCCCCn1ccnc1 | -98* | -13% | 1% | -33% | i
Oc1[nH]c2ccccc2c1C=Nc1ccc2c(c1)OCCO2 | -90* | -15% | 3% | 59% | ?
Cc1c(O)cccc1C(=O)N[C@@H](CSc1ccccc1)[C@H](O)CN1C[C@H]2CCCC[C@H]2C[C@H]1C(=O)NC(C)(C)C | ? | -24% | -3% | 20µM*! | 11µM*
CCOC(=O)c1cc2cc([N+](=O)[O-])ccc2oc1=O | -6 | -20% | 2% | 3% | i
CCOc1ccc(CN2CCN(c3ncnc4scc(-c5ccccc5)c34)CC2)cc1 | 16 | -18% | -3% | -27% | i
COc1ccc(C(=O)NC2=NCCS2)cc1S(=O)(=O)N1CCOCC1 | 11 | -21% | · | · | i

Source: PubChem (National Center for Advancing Translational Sciences (NCATS))
